In all, about 310,000 compounds went through this assay and about 3,900 (1.3%) were called active.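 The calls were made as follows: active = compounds whose thallium flux B-score, printed positive for inhibition, exceeds three library SD while starting fluorescence stays within three; inactive = the rest.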 The full list was thinned out, with actives kept by preference.

The target in this assay is Potassium voltage-gated channel subfamily KQT member 1 (Homo sapiens) (UniProt P51787). Briefly: inhibitors of human KCNQ1 channel, primary screen, cell-based, thallium flux, high-throughput (AID 2642).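 Also: channel opened by potassium depolarization with thallium stimulus after 20 min compound exposure.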 The note with it: CHO-K1 KCNQ1, FluxOR thallium flux fluorescence, at 10 µM; active compounds read high.
Potassium voltage-gated channel subfamily KQT member 1 (Homo sapiens), sequence (P51787 whole entry, looked up): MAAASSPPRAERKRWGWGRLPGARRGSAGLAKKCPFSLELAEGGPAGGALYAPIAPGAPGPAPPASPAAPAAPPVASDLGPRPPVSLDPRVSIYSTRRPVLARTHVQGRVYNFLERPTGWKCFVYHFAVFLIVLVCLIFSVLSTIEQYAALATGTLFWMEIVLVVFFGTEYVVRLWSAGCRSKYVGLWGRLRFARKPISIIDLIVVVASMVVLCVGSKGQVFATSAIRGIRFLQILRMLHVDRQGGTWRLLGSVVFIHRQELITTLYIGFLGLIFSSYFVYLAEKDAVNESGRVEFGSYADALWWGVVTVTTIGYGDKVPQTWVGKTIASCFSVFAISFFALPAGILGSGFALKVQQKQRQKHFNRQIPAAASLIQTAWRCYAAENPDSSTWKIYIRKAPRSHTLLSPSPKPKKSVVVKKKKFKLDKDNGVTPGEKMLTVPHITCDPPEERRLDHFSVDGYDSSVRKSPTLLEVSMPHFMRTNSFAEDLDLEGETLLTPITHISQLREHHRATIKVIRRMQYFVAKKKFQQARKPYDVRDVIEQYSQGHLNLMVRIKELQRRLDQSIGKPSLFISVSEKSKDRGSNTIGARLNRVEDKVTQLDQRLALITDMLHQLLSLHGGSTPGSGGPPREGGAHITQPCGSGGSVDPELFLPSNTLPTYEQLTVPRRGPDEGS
For the compound `CCOCc1nnc(NC(=O)CCC2CCCCC2)s1`, the B-score entry was “inactive”.
`Fc1cc(Br)ccc1NC(=S)Nc1cccnc1`: the B-score was 7 (active).
Next, `Cc1nc(C(=O)NCc2ccccc2)sc1C1(C)CC(c2cccnc2)=NO1` (stereo not drawn): “inactive”; `O=C(c1ccc2c(c1)N(Cc1ccc(F)cc1)C(=O)c1ccccc1S2(=O)=O)N1CCN(c2ccccn2)CC1`: “inactive”; `COc1ccc(N2CCN(C(=O)c3ccc(N4CCCCS4(=O)=O)cc3)CC2)cc1`: “inactive”.
As to `CCc1cccc(NC(=O)C2CCCN(S(=O)(=O)c3ccc4[nH]c(=O)ccc4c3)C2)c1` (stereo not drawn), the B-score result is “inactive”.
Next, `O=C(NC1CC1)C1=C[C@H](c2c[nH]c3ccccc23)C[C@H](OCc2ccc(CO)cc2)O1`: “inactive”; `COC(=O)CNC(=O)c1cc(-c2ccncc2)nc2ccccc12`: “inactive”.
Next, `COc1ccc(C2C=C(c3ccc(Br)cc3)Nc3nc(NS(C)(=O)=O)nn32)cc1` (stereo not drawn): “inactive”; `Cc1nc(N2CCN(c3ccccn3)CC2)c2c(C)c(C(=O)Nc3ccc(F)cc3)sc2n1`: 10 (active); `Cc1ccc2c(Cl)c(C(=O)Nc3nn[nH]n3)sc2c1`: “inactive”.
Next, `CCOC(=O)C1CCN(C(=O)C2CCN(S(=O)(=O)CC)CC2)CC1`: “inactive”.
On to `O=C(NNC(=O)c1cc(-c2ccccc2Cl)nc2ccccc12)c1csc(N2CCOCC2)n1`, for which the B-score result is “inactive”.
Next, `O=C(CNS(=O)(=O)c1ccccc1)NCC(=O)OCc1ccccc1F`: “inactive”; `Cc1ccc(S(=O)(=O)Nc2ccc3ncccc3c2)cc1`: 6 (active).
Regarding `O=C(Nc1ccc(N2CCOCC2)nc1)c1c(F)cccc1F`, the B-score entry was “inactive”.
With `COc1cccc(NC(=O)[C@H](Cc2c[nH]c3ccccc23)NC(=O)[C@@H]2Cc3ccccc3CN2)c1`, the B-score result is “inactive”.
`CC(Nc1ccccc1)c1cccnc1` (stereo not drawn): the B-score entry is “inactive”.
Next, `Clc1cccc(-c2nc(NCC3CCCO3)c3ccccc3n2)c1` (stereo not drawn): 6 (active); `COc1ccccc1NC(=O)/C=C/C(N)=O`: “inactive”.
Next, `COc1ccc(-c2ccc(Nc3ccc(S(=O)(=O)N4CCCC4)cc3)nn2)cc1OC`: “inactive”; `COc1ccccc1N(C)S(=O)(=O)c1ccc(Cl)c(C(=O)Nc2ccncc2)c1`: “inactive”; `Cn1nc(C(F)(F)F)cc1-c1ccc(/C=C(\C#N)C(=O)c2cccc(C(F)(F)F)c2)s1`: 8 (active).
Consider `Cc1cc([N+](=O)[O-])ccc1NC1CCCC1`, for which the B-score result is “inactive”.
Take `CCOc1ccc(CC(=O)NC2CCN(Cc3ccccc3)CC2)cc1`: the B-score result is “inactive”.
Next, `CC1CCCN(S(=O)(=O)c2ccc(N(C(=O)c3cnccn3)C(C(=O)NC3CCCCC3)c3cccs3)cc2)C1` (stereo not drawn): “inactive”; `CCCc1nnc(SCC(=O)Nc2ccc(C(=O)OCC)cc2)o1`: “inactive”.
Regarding `CCOc1cccc(=O)c2c(C)n(CC3CCCO3)c(C)c12` (stereo not drawn), the B-score result was “inactive”.
Next, `CCOC(=O)C1CCN(c2ncnc3c2c(-c2ccccc2)cn3-c2ccc(C)cc2)CC1`: “inactive”; `CCOc1ccc(S(=O)(=O)N2CCN(C(=S)NCC3CCCO3)CC2)cc1` (stereo not drawn): “inactive”.
Next, `Cc1ccc(S(=O)(=O)N2CCN(C)CC2)cc1`: “inactive”; `COc1ccc(C2NC(=O)C(=O)/C2=C(\O)c2ccc(Cl)cc2)cc1OC` (stereo not drawn): “inactive”.
Next, `O=C(O)CC12CC3CC(C1)CC(n1ncc(NCc4ccc(F)cc4)c(Cl)c1=O)(C3)C2`: “inactive”; `Fc1ccc2[nH]c3c(N4CCSCC4)ncnc3c2c1`: 8 (active); `O=C(c1cc(-c2ccco2)nc2ccccc12)N(Cc1nnc(-c2ccc(Cl)cc2)o1)C1CC1`: “inactive”.
Turning to `CC(C)(C)C(=O)N(Cc1ccccc1)c1ccccn1`, the B-score entry was “inactive”.
As for `c1ccc2c(C[n+]3csc4ccccc43)cccc2c1`, the B-score result is “inactive”.
As for `CC12CN(NC(=O)c3ccc(Cl)cc3)C3(C#N)CC1CCC23C` (stereo not drawn), the B-score result is “inactive”.
Next, `CCN1CCN(C(=O)CN(C)S(=O)(=O)c2ccc3ccccc3c2)CC1`: “inactive”; `Cc1ccccc1NC(=O)Nc1ccccc1N1CCCCC1`: “inactive”; `CCOC(=O)c1ccc(NC(=O)Cn2cnc3cc(C)c(C)cc32)cc1`: 7 (active).
Next, `COc1cccc2c1OCC(C(=O)NCc1ccc(Cl)cc1Cl)=C2`: “inactive”.
Next, `CC(C)[C@H](NC(=O)N1CCn2c1nc1ccccc12)C(=O)NCCc1ccccc1`: “inactive”; `O=C1c2ccccc2C(=O)c2c1cccc2N1CCN(Cc2ccccc2)CC1`: 6 (active).
`COc1ccc(-c2nc3ccccc3c(=O)n2CCc2ccc(O)cc2)cc1`: the B-score result is “inactive”.
Next, `COc1ccc(Cc2nnc(SCC(=O)Nc3ccc(C)c(C)c3)o2)cc1OC`: “inactive”; `O=C(Nc1ccccc1)N1CCN(C(=O)Nc2ccccc2)CC1`: “inactive”; `Cc1cc(OCc2cc(C(=O)NCc3cc(C(C)C)no3)no2)cc(C)c1Cl`: “inactive”.
Next, `COC(=O)c1cc(NC(=O)c2cc(C(C)(C)C)nn2Cc2cccc(C)c2)ccc1N1CCOCC1`: 6 (active); `CCc1cc(C(=O)OC)c(NC(=O)CC2Sc3ccc(C(F)(F)F)cc3NC2=O)s1` (stereo not drawn): “inactive”; `CC(C)CC(=O)N1CCN(Cc2ccccc2Br)CC1`: “inactive”.
`CS(=O)(=O)N(CC(=O)Nc1ccc(Cl)c(Cl)c1)C1CCCCC1`: the B-score is 7 (active).
Next, `CN(C)CCN(C(=O)C1CCCCC1)c1nc2cc3c(cc2s1)OCO3`: “inactive”; `COC(=O)[C@@H](Cc1ccccc1)NC(=O)NCCc1ccccc1`: “inactive”.
Next, `C=CCn1c(-c2ccccc2OCC)n[nH]c1=S`: 6 (active).
On to `COc1ccccc1CNC(=O)COn1nnc2ccc(S(=O)(=O)N3CCOCC3)cc21`, for which the B-score entry is “inactive”.
Next, `Cc1ccc(-c2csc(NC(=O)C3=COCCO3)n2)cc1C`: 12 (active).
As for `COc1ccc(CCNCc2c(-c3ccccc3)n(C)c3ccccc23)cc1`, the B-score is 7 (active).
Next, `C/C(N)=C(/C#N)C(=O)COC(=O)c1cc(-c2ccc(C)cc2)nc2ccccc12`: “inactive”; `CC1CCC2(CC1)NC(=O)N(CC(=O)c1ccc3c(c1)OCO3)C2=O` (stereo not drawn): “inactive”; `COc1ccccc1N1CCN(C(=O)c2ccc(NC3=NC4CS(=O)(=O)CC4S3)cc2)CC1` (stereo not drawn): “inactive”.
Take `NC1=NC2(CCCCC2)N(c2ccc(F)cc2F)C(N)=N1`: the B-score entry was “inactive”.
On to `CCC(C)Sc1nnc(-c2c[nH]c3ccccc23)n1CCOC` (stereo not drawn), for which the B-score entry was “inactive”.
Turning to `CC(=O)Nc1c2c(nn1-c1cccc(C)c1)CSC2`, the B-score entry was “inactive”.
Next, `CCCCCCOC(=O)NCC(O)c1ccccc1` (stereo not drawn): “inactive”; `CCN(c1ccc(NC(=O)COC(=O)CCc2nc3ccccc3n2-c2ccccc2)cc1)C(C)C`: “inactive”; `C=CCc1c(C)nc2cc(-c3ccccc3)[nH]n2c1=O`: “inactive”.
Take `CCCCCC(O)c1cccc(OCc2ccc3ccccc3n2)c1` (stereo not drawn): the B-score was 6 (active).
`CCOc1ccc(CN(Cc2ccco2)C(c2cccs2)c2nnnn2C(C)(C)C)cc1` (stereo not drawn): the B-score was 7 (active).
Next, `Cc1cn(C)c(=O)n(C)c1=O`: “inactive”.
As to `COCCn1cnc2c1c(=O)n(Cc1ccc(Br)cc1)c(=O)n2Cc1ccccc1`, the B-score result was “inactive”.
Next, `COc1ccccc1N(C)S(=O)(=O)c1ccc(Cl)c(C(=O)N2CCC(C(N)=O)CC2)c1`: “inactive”; `Cc1ccc(C)c(N2CCN(S(=O)(=O)c3c(C)[nH]c(C)c3C(=O)N3CCCC3)CC2)c1`: “inactive”; `Cc1nn2c(c1-c1ccccc1)N=C(c1ccco1)CC2c1ccccc1` (stereo not drawn): “inactive”.
Next, `O=C(Nc1ccncc1)Nc1ccc(F)cc1`: “inactive”.
Next, `CC1(C(=O)NCCc2c[nH]c3ccccc23)C=CC2(CCCCC2)N1C(=O)c1ccccc1` (stereo not drawn): “inactive”.
Regarding `CCCCSc1nc2ccccc2[nH]1`, the B-score entry was “inactive”.
Next, `S=C(Nc1cccc(Cl)c1)Nc1ccc2cn[nH]c2c1`: “inactive”.

The values are drawn from PubChem BioAssay AID2642 (Johns Hopkins Ion Channel Center, 2010).
